KB-3-1 cytotox = qHTS assay for MDR1-selective chemotherapeutics: Primary screen using the parental adenocarcinoma cell KB-3-1; AID 1347075, 2019; KB-3-1 viability, CellTiter-Glo ATP luminescence, 72 h; Potency, µM (top dose mostly 46.1 µM), actives largely listed as cytotoxic; hit rate 1.4% among 400,000; further: on the % scale 0 is the no-effect control and ±100 the full control effect; nearly all actives have a fitted effect of over 60% in size
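Parental KB-3-1 viability, qHTS format: 72 h compound exposure, 37 °C; CellTiter-Glo; media-only wells and DMSO plates as controls; concentration-effect fits on corrected data.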
SW480 rereplic = A quantitative high throughput screen for small molecules that induce DNA re-replication in SW480 colon adenocarcinoma cells; SW480 DNA re-replication, Hoechst DNA content imaging, 48 h; Potency, µM (series often up to 46.1 µM), inactives show at the top dose re-replication activation, actives largely listed as activators; hit rate 1.8% among 340,000; further: % of control where 0% means no effect; nearly all actives have a fitted effect of over 55% in size
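Treated cells incubate 48 hr (37 C, 5% CO2), are stained 40 min with Hoechst, and nuclear fluorescence is enumerated; a rise in nuclei with high DNA signal marks re-replication.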
MCF10A rerep = A quantitative high throughput screen for small molecules that induce DNA re-replication in MCF 10a normal breast cells; MCF 10A DNA re-replication, Hoechst nuclear intensity, 48 h; Potency, µM (titrated, usually from 46.1 µM), without a hit: at the highest dose activity, positive = re-replication, most hits filed as activators; hit rate 2.9% among 350,000; further: % of control where 0% means no effect; nearly all actives have a fitted effect of over 50% in size
KB-V1 MDR tox = qHTS assay for MDR1-selective chemotherapeutics: Primary screen using the drug-selected MDR subline cells KB-V1 | AID 1347076, 2019 | KB-V1 MDR cells viability, CellTiter-Glo, 72 h | Potency, µM (series often up to 46.1 µM), hits mostly cytotoxic | hit rate 3.4% among 400,000; further: on the % scale 0 is the no-effect control and ±100 the full control effect; nearly all actives have a fitted effect of over 60% in size
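KB-V1, DMEM (no phenol red) + 10% FBS; cpd pin-transferred, titration series; 72 h, 37 degrees C; CellTiter-Glo, luminescence. Data normalized, curve-fit.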
ELG1 DNA repair = qHTS screen for small molecules that inhibit ELG1-dependent DNA repair in human embryonic kidney (HEK293T) cells expressing luciferase-tagged ELG1; HEK293T ELG1-luciferase reporter, luminescence, 16 h; DNA damage induced by 5-fluorouridine; Potency, µM (titrated, usually from 46.1 µM), without a hit: at the top dose activity change, negative = inhibition, actives largely listed as inhibitors; hit rate 2.3% among 330,000; AID 504467, 2011; further: on the % scale 0 is the no-effect control and ±100 the full control effect; nearly all actives have a fitted effect of over 55% in size
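Quantitative HTS, concentration-response format. 2,000 cells/well co-treated with 5-fluorouridine and compound, 16 hr in 5% CO2 at 37 °C; ONE-Glo luminescence read after 30 min.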
Starred values were filed as active, the others as inactive; i = inactive; ? = inconclusive; . = no result given; [ ] = another dose, or the depositor's remark. Rows were chosen to be rich in hits. Some 8.1% of all compounds tested hit in one or more screens of this group. The call rests on the fitted dose curve; in most records, active means well fitted curve in the direction sought with a large enough effect; inconclusive means small, poorly fitted or top-dose-only effect, or another doubt; inactive means no such curve, though single readings can be large; an effect the other way counts as inactive or inconclusive. Potency means the concentration at half of the fitted maximal effect.

SMILES	KB-3-1 cytotox	SW480 rereplic	MCF10A rerep	KB-V1 MDR tox	ELG1 DNA repair
Cn1c(=O)c2c(nc(NCc3ccco3)n2CC(O)COc2ccccc2)n(C)c1=O (stereo not drawn)	?	-7.7%	1.8%	2.59µM*	?
Nc1nn(-c2ccccc2)c(N)c1N=Nc1cccc(F)c1	5.8µM*	5.8µM*	3.66µM*	?	?
C=CCNCCCCOc1ccc(OCc2ccccc2)cc1	i	20.6µM*	?	i	?
O=c1oc2cc(O)ccc2cc1-c1nc2ccccc2o1	i	.	.	i	.
C=C1C(=O)O[C@H]2[C@H]1[C@H](OC(=O)/C(C)=C\C)C[C@]1(CO1)[C@@H]1[C@H](OC(C)=O)C=C(C)[C@]21O	i	?	3.26µM*	i	.
O=C(CN1CCN(C(=O)C2CC2)CC1)Nc1ccc(Cl)cc1F	i	-1.0%	5.5%	i	-1.5%
O=c1cccccc1NCc1ccccc1	i	-27.7%	1.5%	i	0.0%
Cn1c(=O)c2[nH]c(CSCc3ccccc3)nc2n(C)c1=O	i	-2.1%	-1.2%	i	.
CCCCN=c1scc(-c2ccc3c(c2)NC(=O)CO3)n1N=C1CCCC1	?	-8.1%	?	?	23.1µM*
Cc1cc(NC2CCCCC2)nc(-c2ccccc2O)n1	?	0.1%	18.4µM*	?	2.4%
CC(CNC(=O)c1cc(COc2ccc3ncccc3c2)on1)c1ccccc1 (stereo not drawn)	.	2.0%	?	.	10.3µM*
O=C(NCc1ccccc1)c1ccc(-c2ccc(F)cc2)o1	i	-9.3%	16.4%	18.4µM*	20.0%
Cc1cccc(N2CCN(C(=O)C3CCC(CNS(=O)(=O)c4ccc(Br)s4)CC3)CC2)c1C (stereo not drawn)	i	.	.	i	.
CC1CCN(C(=O)CN2C(=O)C(C)(C)Oc3ccc(C(=O)NC4CCCC4)cc32)CC1	i	0.6%	-187.4%[0.0737 µM]	i	-26.2%
O=C1NC(c2ccccc2)N=C2Oc3ccccc3C=C12 (stereo not drawn)	1.3µM*	?	?	4.11µM*	.
Cc1c(Cl)c([N+](=O)[O-])nn1Cc1ccc(C(=O)N/N=C\c2cccc(Br)c2)o1	i	-5.9%	10.0%	?	?
COc1ccccc1CNC(=O)CSc1nn2c(=O)c(C(C)(C)C)nnc2s1	i	-47.5%	9.4%	?	-17.2%
O=C(CCSc1ccccc1)N1CCN(c2ccccc2)CC1	i	0.4%	?	i	?
COc1cccc(N2CCN(S(=O)(=O)c3c(C)[nH]c(C)c3C(=O)N3CCCC3)CC2)c1	i	-4.4%	5.7%	i	9.3%
CC1=CC(C)(C)Nc2ccc(OC(=O)CN3C(=O)c4ccccc4C3=O)cc21	?	18.4µM*	5.8µM*	i	12.7%
O=c1[nH]c(SCc2nc3c(cnn3-c3ccccc3)c(=O)[nH]2)nc2ccccc12	2.06µM*	0.0%	?	?	?
O=S(=O)(NCCN1CCCC1)c1ccc(Cl)cc1	i	-1.4%	3.1%	?	-7.2%
CCOc1ccc(C(C)=O)cc1N1C(=O)C2C3C=CC(C3=C(C)C)C2C1=O (stereo not drawn)	i	-8.5%	-9.9%	16.4µM*	?
COC(=O)c1c(C(=O)OC)c(-c2ccc(Cl)c(Cl)c2)n2c1CCC2	i	-4.5%	?	i	?
CC(C)c1ccccc1OCC(O)CN1CCN(S(=O)(=O)c2ccc([N+](=O)[O-])cc2)CC1 (stereo not drawn)	6.51µM*	27.0%	8.1%	?	?
SMILES	KB-3-1 cytotox	SW480 rereplic	MCF10A rerep	KB-V1 MDR tox	ELG1 DNA repair
COc1cc(C(=O)N2CCN(c3cc(Cl)ccc3Cl)CC2)cc(OC)c1OC	0.326µM*	1.16µM*	?	?	1.6%
CCOC(=O)c1cnc(-n2nc(C)cc2C)nc1NCc1ccc2c(c1)OCO2	?	?	?	?	20.6µM*
CCCn1c(NCc2cccc(OC)c2O)nc2ccccc21	i	2.0%	-0.6%	8.2µM*	?
C=CCOc1ccccc1C1C2=C(CC(C)(C)CC2=O)Nc2c1c(=O)n(C)c(=O)n2C (stereo not drawn)	i	-2.4%	-3.4%	i	-22.4%
COc1ccccc1C(=O)COC(=O)c1cc([N+](=O)[O-])ccc1N1CCOCC1	i	10.7%	1.9%	?	?
COc1ccccc1Nc1nc(-c2ccccc2)nc2ccccc12	i	0.581µM*	4.9%	i	-28.6%
O=C(CN1CCCCCCC1)N/N=C/c1ccc([N+](=O)[O-])o1	i	?	8.6%	i	-18.4%
C#CCn1c(S(=O)(=O)Cc2ccccc2Cl)nc(-c2ccccc2)c1-c1ccccc1	i	-3.9%	7.4%	i	1.3%
CN(C)CCN(C)Cc1ccccc1Sc1cccc2ccccc12	?	?	?	23.1µM*	-20.2%
NC(=O)N1c2ccccc2C=Cc2ccccc21	i	-3.7%	?	i	0.4%
COc1cc(-c2nnc(Sc3ccc(C(F)(F)F)cc3[N+](=O)[O-])o2)cc(OC)c1OC	i	?	18.4µM*	i	-4.7%
CCCC(=O)N1CCN(c2ccc([N+](=O)[O-])cc2Cl)CC1	i	-2.9%	-3.5%	i	-7.3%
O=C(c1ccccc1)c1c2c(cc3sc4ccccc4[n+]13)-c1cccc3cccc-2c13	20.6µM*	7.9%	?	?	18.4µM*
CCOC(=O)C1(CCSC)NC(c2ccco2)C2C(=O)N(CC)C(=O)C21 (stereo not drawn)	i	-4.9%	-2.2%	i	4.7%
COc1ccccc1Cn1cnc2cccnc21	i	-7.2%	-8.5%	i	21.8%
Cc1cccc(N2CCN(C(=O)C3CCC(CNS(=O)(=O)c4cccs4)CC3)CC2)c1C (stereo not drawn)	20.6µM*	?	?	?	9.2µM*
O=S(=O)(Cc1cc(Sc2ccc(Cl)cc2)nc(-c2ccccc2)n1)c1ccccc1	i	-2.6%	-3.7%	i	-0.9%
COCCCn1c(=N)c(C(=O)NCc2ccco2)cc2c(=O)n3cccc(C)c3nc21	i	.	.	?	.
C#CCn1c(S(=O)(=O)Cc2ccc(C)cc2)nc(-c2ccccc2)c1-c1ccccc1	6.51µM*	?	27.4%	6.51µM*	21.8%
COc1ccc(CN2CCN(C(=O)c3cccc4ccccc34)CC2)cc1OC	i	6.51µM*	0.651µM*	i	11.6µM*
CCc1ccc(NC(=O)CN2C(=O)CC(c3ccccc3)Sc3ccccc32)cc1 (stereo not drawn)	i	.	.	i	.
